Assay results published in PubChem BioAssay (EPA / NIEHS).
Active and inactive are the calls of the source. Rule for the calls: active = hit-call score of the fitted dose curve at least 0.9, where 1 is the maximum; inactive = score below 0.9.

Assay: ATG_GLI_CIS: Attagene CIS-FACTORIAL HepG2 Assay for human Zinc Finger Protein GLI1 (AID 2282945)
Details: HepG2, Attagene cis-factorial reporter mRNA, GLI element; actives raise or lower the signal
Method in brief: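 Transiently transfected HepG2 cells report endogenous transcription factor activity via cis-element-driven reporter units. After 24 h compound exposure, reporter mRNA was measured by RT-PCR with capillary electrophoresis; bidirectional fitting against DMSO baseline.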
In the case of Nc1ccc(-c2ccc(N)c(N)c2)cc1N, the outcome is reported as “inactive”. In the case of CCOP(O)OCC, the outcome is reported as “inactive”. With C#CC1(O)CCCCC1 the outcome was “inactive”. For O=c1[nH]c(Cl)c(Cl)cc1Cl, the outcome was “inactive”. With CCC(C)c1cc(C(C)(C)C)cc(-n2nc3ccccc3n2)c1O (configuration not stated) the outcome was “inactive”. In the case of Nc1c(Cl)c(Cl)c(Cl)c(Cl)c1Cl, the outcome is reported as “inactive”. For COC(=O)c1ccccc1S(=O)(=O)NC(=O)Nc1nc(C)cc(C)n1, the outcome was “inactive”. In the case of Nc1ccccc1C(=O)OCCc1ccccc1, the outcome is reported as “inactive”. With N#Cc1cccc(C#N)c1 the outcome was “inactive”. For O=C(O)CCCc1ccc(N(CCCl)CCCl)cc1, the outcome was “inactive”. With Nc1cc(Cl)cc(Cl)c1 the outcome was “inactive”. In the case of COc1ncc(F)c2nc(S(=O)(=O)Nc3c(F)cccc3F)nn12, the outcome is reported as “inactive”. In the case of BrCBr, the outcome is reported as “inactive”. For CCc1cccc(C)c1N(C(=O)CCl)[C@@H](C)COC, the outcome was “inactive”. In the case of O=P1(NCCCl)OCCCN1CCCl (configuration not stated), the outcome is reported as “inactive”. With CC(Cc1ccc(C(C)(C)C)cc1)CN1C[C@@H](C)O[C@@H](C)C1 (some centres not stated) the outcome was “inactive”. In the case of O=S(=O)(c1ccccc1)c1ccccc1, the outcome is reported as “inactive”. With Clc1ccc(-c2ccccc2)cc1 the outcome was “inactive”. For CN(C)C(=O)C(c1ccccc1)c1ccccc1, the outcome was “inactive”. For C=CCc1ccc(OC(=O)Cc2ccccc2)c(OC)c1, the outcome was “inactive”. For [Cl][Sb]([Cl])[Cl], the outcome was “inactive”. With CCC(=O)c1ccc(Cl)cc1 the outcome was “inactive”. With Cc1ccc(N(SC(F)(Cl)Cl)S(=O)(=O)N(C)C)cc1 the AC50 was 11.1 µM (active). In the case of SCc1ccco1, the outcome is reported as “inactive”. With O=CNC(N1CCN(C(NC=O)C(Cl)(Cl)Cl)CC1)C(Cl)(Cl)Cl (configuration not stated) the outcome was “inactive”. With Oc1cc(Cl)ccc1Cl the outcome was “inactive”. With O=[N+]([O-])c1cc(C(F)(F)F)c(Cl)c([N+](=O)[O-])c1Cl the outcome was “inactive”.
